Here are results for 18 compounds from PubChem BioAssay (NCATS).

Inconclusive results are not listed. Entries that show only a call come without a potency. Values without a mark were called inactive. Calls of active or inactive are those of the source. Calls come from the whole dose curve; as a rule, active = well fitted inhibition curve with a large enough effect; inconclusive = small, poorly fitted or top-dose-only effect; inactive = flat fitted curve, though single readings scatter.

Chain of Glutathione peroxidase 1 (Homo sapiens) (P07203 whole entry, looked up): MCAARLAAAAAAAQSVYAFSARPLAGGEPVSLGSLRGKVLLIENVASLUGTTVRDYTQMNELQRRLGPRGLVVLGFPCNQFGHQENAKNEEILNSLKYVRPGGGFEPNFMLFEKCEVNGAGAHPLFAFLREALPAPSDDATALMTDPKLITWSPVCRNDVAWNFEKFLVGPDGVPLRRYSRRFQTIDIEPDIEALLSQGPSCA

This test has as its target Glutathione peroxidase 1 (Homo sapiens) (UniProt P07203). Put plainly: Primary qHTS Assay for Inhibitors of Recombinant Selenoprotein Glutathione Peroxidase 1 (GPX1) (AID 1845191). Note: nearly all actives have a fitted effect of over 65% in size. As to conditions: recombinant GPX1, GR-coupled NADPH fluorescence, 15 min; series mostly up to 48.8 µM; activity, negative = inhibition: at the top concentration. The method, boiled down: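 10 nM GPX1 + cpd, 30 min RT; start w/ 1 mM GSH, 0.5 mM cumene hydroperoxide, 0.5 mM NADPH, 100 nM GR, 0.01% BSA; buffer 50 mM Tris-HCl pH 7.5, 2 mM EDTA, 150 mM NaCl; Fl 340/450, 0 & 15 min.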
Take `COC(=O)Nc1nc2ccc(Sc3ccccc3)cc2[nH]1`: the Potency entry is “inactive”.

Turning to `COc1cccc(N(C)C(=S)Oc2ccc3c(c2)CCCC3)n1`, the result was inactive. `O=NN(CCCl)C(=O)NC1CCCCC1`: the Potency entry is “inactive”. The same measure, in the same setting: the value for `CC(C)C1CCC(C(=O)N[C@H](Cc2ccccc2)C(=O)O)CC1` (stereo partly drawn) was “inactive”. In the case of `NC(=O)c1cccnc1`, the result was inactive. Consider `O=c1oc2c(O)c(O)cc3c(=O)oc4c(O)c(O)cc1c4c23`, for which the Potency entry is “inactive”. Still for that read-out and setting: as for `C[C@@H](NCCCc1cccc(C(F)(F)F)c1)c1cccc2ccccc12`, the entry is “inactive”. As to `COc1ccc2c(c1)c(CC(=O)OCC(=O)O)c(C)n2C(=O)c1ccc(Cl)cc1`, the “activity, negative = inhibition” value was -20.8%. As to `CS(=O)(=O)c1ccc([C@@H](O)[C@@H](CO)NC(=O)C(Cl)Cl)cc1`, the “activity, negative = inhibition” value was -6.22%. For the compound `N[C@@H](Cc1ccc(O)c(O)c1)C(=O)O`, the Potency entry was “inactive”. Consider `CN1CCCC(n2nc(Cc3ccc(Cl)cc3)c3ccccc3c2=O)CC1` (stereo not drawn), for which the “activity, negative = inhibition” value was -2.34%.

For the compound `O=c1cc(O)c(Cl)c[nH]1`, the outcome was inactive. As for `COc1cc(NCc2ccc3nc(N)nc(N)c3c2C)cc(OC)c1OC`, the Potency entry is “inactive”. For the compound `CCN1CCCC1CNC(=O)c1cc(S(N)(=O)=O)ccc1OC` (stereo not drawn), the “activity, negative = inhibition” value was -4.98%. `COCCCOc1cc(C[C@@H](C[C@H](N)[C@@H](O)C[C@H](C(=O)NCC(C)(C)C(N)=O)C(C)C)C(C)C)ccc1OC`: the Potency result is “inactive”. As to `N=C(N)c1ccc(OCCCCCOc2ccc(C(=N)N)cc2)cc1`, the Potency result was “inactive”. On the same count and under the same terms, the value for `C[C@@H]1C[C@H]2[C@@H]3CCC4=CC(=O)C=C[C@]4(C)[C@@]3(Cl)[C@@H](O)C[C@]2(C)[C@@]1(OC(=O)c1ccco1)C(=O)CCl` was “inactive”. As for `COc1cc(NS(=O)(=O)c2ccc(N)cc2)nc(OC)n1`, the “activity, negative = inhibition” value is -10.2%.
